Peg3 prom inh – inhibitors of Peg3 promoter; HeLa PEG-Prom luciferase reporter, luminescence, overnight; inhibition, % at 20 µM; 1.7% of 360,000 active; AID 588405;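 active = inhibition of at least 50% at 20 µM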
HIF-2a inh – blocks HIF-2a reporter activity; 786-0 RCC cells HIF-2a reporter, luciferase luminescence, overnight; inhibition, % at 18.8 µM; 0.72% of 360,000 active; AID 624352;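 active = inhibition of the luminescence signal of 40% or more relative to plate controls, in a single-dose primary screen at 18.75 µM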
TWEAK Fn14 block – blocks TWEAK-Fn14 interaction in a reporter cell assay; TWEAK-stimulated Fn14 reporter cells, luciferase luminescence, 8 h; 2% of 360,000 active; inhibition, % at 10 µM; in the data active = inhibition above about 50%
KKLEB tox – reduces viability of KKLEB cystic fibrosis airway cells | KKLEB CF airway cells viability, ATPlite luminescence, overnight; active compounds read low; cells stimulated with P. aeruginosa culture filtrate | activity change (cytotoxicity), % at 5 µM | 0.36% of 360,000 active;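 active = corrected activity change at or below -50% at 5 µM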
CF NFkB inh – cystic fibrosis NF-kB activation inhibition; KKLEB NF-kB-GFP reporter, PAF-induced, GFP fluorescence overnight; inhibition, % at 5 µM; 0.86% of 360,000 active; AID 588850;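 active = at least 50% inhibition at 5 µM, scaled per plate between neutral and stimulator controls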;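 also: PAF is a Pseudomonas aeruginosa culture filtrate used as stimulus; plate controls were PAF-stimulated DMSO wells for no effect and unstimulated DMSO wells for full effect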
TROY signal inh – TROY signaling inhibition | 0.98% of 360,000 active | inhibition, % at 10 µM | Q293 LMP1-TROYcd NF-kB luciferase reporter, 4 h;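 active = compounds whose plate-normalised and pattern-corrected inhibition of the luciferase reporter signal at the single screening dose is 50% or more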
Active calls of the source: *; . = no result shown. In the library only some 4% were active in any assay of this set; here they are far more common.

SMILES	Peg3 prom inh	HIF-2a inh	TWEAK Fn14 block	KKLEB tox	CF NFkB inh	TROY signal inh
COc1ccc(Cn2c(C)nc3c(c2=O)c2nc4ccccc4nc2n3Cc2ccco2)cc1	34	6	52*	-14	14	9
COc1ccc(-c2cc3ccccc3n2CC(O)CN2CCCCC2)cc1 (centres undefined)	3	1	7	7	5	-1
COc1ccc2nc(NC(=O)Nc3ccccc3)sc2c1	-245	-183	37	-14	7	-12
COCCCn1ccc(O)c(Cc2ccc(F)cc2)c1=O	1	18	21	4	-14	3
CC(C)N=c1scc(-c2cccs2)n1/N=C/c1ccc(O)c(O)c1O	-79	-72	54*	-2	-23	14
O=C(Cn1[nH]c(=O)c2ccccc2c1=O)Nc1cccc(S(=O)(=O)N2CCCCCC2)c1	22	14	51*	4	0	25
COc1ccccc1-c1nc(-c2ccccn2)no1	47	43*	96*	-29	-27	66*
Cc1ccc(NC(=O)Cn2c(O)c(N=NC(N)=O)c3ccccc32)cc1	21	16	11	8	-14	4
CCOC(=O)c1ccc(Nc2cc(C)nc(N3CCOCC3)n2)cc1	55*	11	12	-6	18	4
CCCCCCCCN1C(=O)[C@H](CC(=O)NCc2cccc3ccccc23)C[C@@]2(C(=O)OC)CC(C)(C)CC=C12	.	15	.	.	.	.
CC(C)c1c(C(=O)N/N=C/c2cccc(OCc3ccc(F)cc3)c2)nnn1-c1nonc1N	-16	-84	49	-5	5	53*
COc1cc(C(=O)Nc2nccs2)c(Br)c(OC)c1OC	-13	7	27	-4	-14	-20
O=[N+]([O-])c1ccc(Nc2ccccc2)c2nonc12	29	4	30	-1	4	11
Cc1ccc(N=C2NC(=O)/C(=C/c3cn(C)c4ccccc34)S2)cc1C	-5	-45	34	0	53*	-4
O=C(COc1nsnc1N1CCOCC1)Nc1ccc(Cl)cc1	19	4	0	-11	5	-6
COc1cc(NC(=O)c2ccc([N+](=O)[O-])o2)ccc1NC(=O)c1ccco1	57*	-45	1	-15	10	13
NC(COCc1ccccc1)c1csc(NC(=O)Nc2cccc(C(F)(F)F)c2)n1 (centres undefined)	100*	12	-15	-83*	86*	-1
Cc1ccc(-c2nnc(N3CCCCC3)c3ccccc23)cc1S(=O)(=O)N(C)C	29	16	18	0	10	16
Cc1nn2c(N3CCN(C)CC3)cc(C(C)(C)C)nc2c1-c1ccccc1	59*	12	-7	-20	20	-19
OCC1(Cc2cccc(C(F)(F)F)c2)CCN(Cc2cc(F)cc(F)c2)CC1	21	22	3	-2	6	19
CC12CCC3C(CCC4N(CCO)CCC34C)C1CCC2O (centres undefined)	1	22	94*	2	11	-7
COc1cc(/C=C/C(=O)c2ccc(Cl)s2)cc(OC)c1O	52*	27	37	-23	42	-20
CCOc1cc(/C=N/NC(=O)c2nnn(-c3nonc3N)c2C)ccc1OCc1ccc(C)cc1	4	13	-47	-19	35	-30
COc1ccccc1-c1csc2ncnc(Sc3nnnn3C)c12	31	20	23	-14	10	-8
CCOC(=O)N1CCN(C(=O)c2ccc(NS(C)(=O)=O)cc2)CC1	-10	-8	17	3	-12	-2
Cc1ccc(C(=O)Nc2cccc(C(=O)O)c2)cc1S(=O)(=O)N1CCOCC1	-39	-14	-28	1	-9	-3
CCc1ccc(/C=C/C(=O)c2ccc(N3CCOCC3)cc2)cc1	-86	-106	42	-4	17	-9
Cc1ccccc1CS(=O)(=O)c1nnc([C@H](Cc2ccccc2)NC(=O)OC(C)(C)C)o1	104*	21	10	-24	72*	2
CN(C)c1ncc(C2=C(Cl)C(=O)C(N3CCCC3)=C(Cl)C2=O)s1	57*	4	14	2	0	-2
